Assay [1] deals with Lysosomal acid glucosylceramidase (Homo sapiens) (UniProt P04062). The assay can be described thus: Glucocerebrosidase-p2 (AID 348; in the data active = potency below about 10 µM; note: potency is the fitted concentration of half-maximal effect). As to conditions: purified GBA, blue fluorogenic substrate, 40 min. In short, it runs like this: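 Normal human glucocerebrosidase (0.2 nM) with blue fluorogenic substrate (80 uM final) in citrate/phosphate pH 5.9 with 10mM sodium taurocholate, 0.01% tween-20; 40 min RT, NaOH/glycine stop; fluorescence Ex 365/Em 440; AC50 from a titration from 0.6 nM upwards.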

Assay [2] in a line: AP1 Signaling Pathway (AID 357; active = well fitted curve in either direction with a large enough effect, not every such curve was filed as active; note: % is set by controls: 0 for no effect and ±100 for the full control effect). As to conditions: ME-180 AP-1-bla reporter, EGF-induced, beta-lactamase ratio, 5 h; at 7.69 µM (top of the series) unless noted. In short, it runs like this: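 AP-1-bla ME-180 cells, Opti-MEM + 0.5% dialyzed FBS, plated overnight 37 °C. Cpd titration + EC50 EGF, 5 h 37 °C. CCF4 2.5 h RT; ex 405, em 460/530 ratio → %activity, AC50.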
Assay [3] in a line: NFAT Signaling Pathway (AID 444; active = well fitted curve in either direction with a large enough effect, not every such curve was filed as active;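 note: carbachol stimulus at about its EC50 of 1 µM final; % is set by controls: 0 for no effect and ±100 for the full control effect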). Particulars: Jurkat NFAT-bla M1, carbachol, beta-lactamase ratio, 5 h; at 7.69 µM (top of the series) unless noted. The procedure, abridged:
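Jurkat cells with NFAT-driven β-lactamase reporter and co-expressed M1 receptor, stimulated with carbachol (final 1 uM, ~EC50), compound titration, 5 h at 37 °C. CCF4 loaded 1 h at RT; 460/530 nm ratio gave %activity and AC50.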

A short description of assay [4]: Stat Signaling Pathway (AID 446; active = well fitted curve in either direction with a large enough effect, not every such curve was filed as active;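 note: ME-180 cervical cancer cells given 40 pM IL-6 alongside compound; SIE-controlled beta-lactamase reporter measured as 460/530 nm FRET emission ratio; % is set by controls: 0 for no effect and ±100 for the full control effect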). As to conditions: ME-180 SIE beta-lactamase reporter, IL-6 stimulated, 5 h; at 7.69 µM (top of the series) unless noted. In short, it runs like this: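 Compound effects on IL-6-induced STAT reporter activity were measured in ME-180 cells. After overnight culture, cells were co-treated with 40 pM IL-6 for 5 hrs before beta-lactamase substrate loading at room temperature.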

Assay [5] deals with Glucocorticoid receptor (Homo sapiens) (UniProt P04150). The assay can be described thus: GR-GFP Redistribution (AID 450;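 active = compounds whose dose series gives a full or clear partial fitted curve of increased nuclear translocation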; note: potency is the fitted concentration of half-maximal effect). Particulars: U2OS GR-GFP nuclear translocation, laser cytometry, 2 h.
Assay [6] shares this target. In words: GR-EFC Redistribution (AID 451; calls by dose curve; note: potency is the fitted concentration of half-maximal effect). As to conditions: CHO-K1 GR-EFC translocation, beta-gal luminescence, 2 h. The procedure, abridged:
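CHO-K1 cells expressing nuclear EA and GR-ED fragments of b-gal; compounds titrated up to 46 uM final, 2 h at 37 C. GR nuclear translocation read as complemented b-gal luminescence after 1 h RT detection.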

For assay [7], the target named is Cytochrome P450 3A4 (Homo sapiens) (UniProt P08684). The assay can be described thus: qHTS Assay for Activators of Cytochrome P450 3A4 (AID 885). Note: nearly all actives have a fitted effect of over 65% in size. Particulars: recombinant CYP3A4, Luciferin-PPXE luminescence, 60 min; series mostly up to 57.1 µM. The procedure, abridged:
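CYP3A4 activity: Luciferin-PPXE O-dealkylation, 25uM substrate, 200mM KPO4, RT throughout. Read-out is luciferase luminescence; higher values reflect activation.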

Assay [8] is described as follows: qHTS Assay for Lipid Storage Modulators (AID 1519; calls by dose curve). Particulars: Drosophila S3 cells, BODIPY lipid droplet/cell ratio, laser cytometry, cells loaded with oleic acid; for activity change, negative = inhibition: at 57.5 µM (top of the series). The procedure, abridged:
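Cells seeded at 5,000 per well were treated with compounds over a concentration series and loaded with oleic acid (400 uM, as added). Lipid droplet fluorescence (488 nm excitation, 500-530 nm channel) was read by laser-scanning cytometry and normalized to 20 uM Triacsin C.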
For orientation: qHTS replaces the single test concentration by a dilution series.

Assay [9] concerns the target Dual specificity protein kinase CLK4 (Homo sapiens) (UniProt Q9HAZ1). The assay can be described thus: qHTS Assay for Inhibitors of CDC-like Kinase 4 (Kinase-Glo Assay) (AID 1770). Note: nearly all actives have a fitted effect of over 65% in size. Note: potency is the fitted concentration of half-maximal effect. Particulars: recombinant Clk4, Kinase-Glo ATP depletion luminescence; series mostly up to 66.7 µM. In short, it runs like this:
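25 nM Clk4 with 100 uM RS repeat peptide and 1 uM ATP (final) in Tris pH7.5, 10 mM MgCl2, 4.5 h at room temperature. Remaining ATP measured by Kinase-Glo luciferase luminescence.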

The target is the same in assay [10]. In words: qHTS Assay for Inhibitors of CDC-like Kinase 4 (ADP-Glo Assay) (AID 1771). Note: nearly all actives have a fitted effect of over 70% in size. Note: potency is the fitted concentration of half-maximal effect. As to conditions: recombinant CLK4, ADP-Glo luminescence; series mostly up to 80 µM. The procedure, abridged: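 Compounds are pin-transferred onto substrate mix (100 uM RS peptide, 1 uM ATP), then 25 nM Clk4 is added. After 1 hr at room temperature, ADP-Glo reagent runs 45 min, detection reagent 30 min, then luminescence is read.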

For assay [11] the target is unchanged. The assay can be described thus: qHTS Assay for Inhibitors of CDC-like Kinase 4 (ADP-FP Assay) (AID 1795). Note: nearly all actives have a fitted effect of over 60% in size. Note: potency is the fitted concentration of half-maximal effect. As to conditions: Transcreener ADP fluorescence polarization; series mostly up to 50 µM. In short, it runs like this: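 Recombinant Clk4 (6.25 nM) phosphorylated 100 uM RS repeat peptide with 1 uM ATP in 25 mM Tris pH 7.5, 10 mM MgCl2, 0.5 mM EGTA, 2.5 mM DTT, 0.01% Triton X-100 for 1 h. ADP was detected by Transcreener ADP2 competitive fluorescence polarization after 30 min at room temperature.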

The target of assay [12] is Ubiquitin carboxyl-terminal hydrolase 1 (Homo sapiens) (UniProt O94782). In words: Inhibitors of USP1/UAF1: Pilot qHTS (AID 504865).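 Note: rhodamine fluorescence freed from ubiquitin-rhodamine substrate followed over time; top concentration of the series differs between compounds; % is set by controls: 0 for no effect and ±100 for the full control effect; nearly all actives have a fitted effect of over 35% in size.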 Particulars: purified USP1/UAF1, Ub-rhodamine cleavage fluorescence; series mostly up to 54.9 µM. The procedure, abridged:
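USP1/UAF1 complex at 1 nM preincubated 15 min at room temperature with compound, then Ub-Rho substrate added at 150 nM final. Fluorescence (480/540 nm) read kinetically in 50 mM HEPES pH 7.8, 0.5 mM EDTA, 1 mM TCEP, 0.1 mg/ml BSA, 0.01% Tween-20.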

Assay [13] in a line: Primary qHTS for small molecule stabilizers of the endoplasmic reticulum resident proteome: Secreted ER Calcium Modulated Protein (SERCaMP) assay (AID 1508630). Note: % is set by controls: 0 for no effect and ±100 for the full control effect. Particulars: SH-SY5Y GLuc-SERCaMP (Gaussia luciferase released on ER calcium loss) secretion, thapsigargin, luminescence; series mostly up to 38.4 µM. In short, it runs like this: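 The SH-SY5Y reporter protocol was run at 3 concentrations up to 38.3 uM (primary) or 11 concentrations (follow-up): 16 h compound, 100 nM thapsigargin for 4 h, then extracellular luciferase luminescence.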

The target of assay [14] is Mitogen-activated protein kinase 10 (Mus musculus) (UniProt Q61831). The assay can be described thus: JNK3 AlphaScreen Assay (AID 530; active = well fitted curve in either direction with a large enough effect, not every such curve was filed as active). Particulars: JNK3 lysate, c-Jun phosphorylation; series mostly up to 57.1 µM. In short, it runs like this:
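Activity was read by AlphaScreen after JNK3-containing HepG2 lysate (cytokine pre-activated) phosphorylated biotinylated GST-cJun with 10 uM ATP at room temperature. Phospho-Ser73 cJun antibody with Protein-A acceptor beads provided detection.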

Assay [15] addresses 3',5'-cyclic-AMP phosphodiesterase 4B (Homo sapiens) (UniProt Q07343). In words: qHTS Assay for Inhibitors of PDE-IV (AID 607; active = well fitted activation curve with a large enough effect in the main read-out, with a control signal flat, not every such curve was filed as active; note: % of control where 0% means no effect). Particulars: HEK293 ACTOne CNG channel cells, membrane potential fluorescence; series mostly up to 22.9 µM. In short, it runs like this:
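ACTOne HEK293 cells carry a modified cAMP-gated CNG channel and express endogenous PDE4; plated 1000 cells/well, compounds up to 22.9 uM final. Membrane-potential dye fluorescence (ex 535/em 590) was read; parental cells received 10 uM forskolin + 100 uM RO 20-1724.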

Assay [16] has as its target Cytochrome P450 1A2 (Homo sapiens) (UniProt P05177). In words: p450-cyp1a2 (AID 410; calls by dose curve; note: potency is the fitted concentration of half-maximal effect). Particulars: recombinant CYP1A2, luciferin-ME demethylation, luminescence; series mostly up to 57 µM. The procedure, abridged:
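O-Demethylation of luciferin 6' methyl ether by human CYP1A2 is monitored as luciferase luminescence. Substrate sits at Km (100uM); enzyme is 20nM. Values are scaled to 57 uM furafylline as maximal inhibition.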

A short description of assay [17]: qHTS Assay for Identification of Small Molecule Agonists for Hypoxia Response Element Signaling Pathway (AID 914; active = well fitted activation curve with a large enough effect in the signal ratio, with a control signal flat, not every such curve was filed as active; the % refers to the signal ratio; note: potency is the fitted concentration of half-maximal effect). As to conditions: ME-180 (cervical carcinoma) HRE-bla reporter, beta-lactamase ratio, CoCl2, 17 h; activation: stronger effect = higher value. In short, it runs like this:
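In Opti-MEM containing 0.5% dialyzed FBS and 10 mM HEPES, ME-180 HRE-bla cells received a compound titration and EC50 CoCl2. They were incubated 17 hours, then CCF4-loaded 2.5 hours at room temperature before ratio reading.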

Assay [18] addresses Cytochrome P450 2C9 (Homo sapiens) (UniProt P11712). In words: qHTS Assay for Inhibitors and Substrates of Cytochrome P450 2C9 (AID 883). Note: % is set by controls: 0 for no effect and ±100 for the full control effect; nearly all actives have a fitted effect of over 60% in size. As to conditions: recombinant CYP2C9, luciferin-H luminescence, 60 min; series mostly up to 57.1 µM. In short, it runs like this:
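Signal: luciferase luminescence reporting luciferin produced by CYP2C9. Conditions: 10nM enzyme, Luciferin-H 100uM at KM, 25mM KPO4, 37C, 60 min NADPH-driven reaction. Reference: 57uM sulphaphenazole as 100% inhibition.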

Where [19] appears, read: measured here: cell count channel max response.
Where [20] appears, read: measured here: lipid channel max response.

Results filed as inconclusive are left out. The source made the active and inactive calls. Unless noted, calls come from the whole dose curve; as a rule, active = well fitted curve in the direction sought with a large enough effect; inconclusive = small, poorly fitted or top-dose-only effect, or another doubt; inactive = no such curve, though single readings can be large; an effect the other way counts as inactive or inconclusive. A value given as a limit tells only on which side of the number the result lay.

The source of these data is PubChem BioAssay (NCATS).

Dual specificity protein kinase CLK4 (Homo sapiens), sequence (Q9HAZ1 whole entry, looked up): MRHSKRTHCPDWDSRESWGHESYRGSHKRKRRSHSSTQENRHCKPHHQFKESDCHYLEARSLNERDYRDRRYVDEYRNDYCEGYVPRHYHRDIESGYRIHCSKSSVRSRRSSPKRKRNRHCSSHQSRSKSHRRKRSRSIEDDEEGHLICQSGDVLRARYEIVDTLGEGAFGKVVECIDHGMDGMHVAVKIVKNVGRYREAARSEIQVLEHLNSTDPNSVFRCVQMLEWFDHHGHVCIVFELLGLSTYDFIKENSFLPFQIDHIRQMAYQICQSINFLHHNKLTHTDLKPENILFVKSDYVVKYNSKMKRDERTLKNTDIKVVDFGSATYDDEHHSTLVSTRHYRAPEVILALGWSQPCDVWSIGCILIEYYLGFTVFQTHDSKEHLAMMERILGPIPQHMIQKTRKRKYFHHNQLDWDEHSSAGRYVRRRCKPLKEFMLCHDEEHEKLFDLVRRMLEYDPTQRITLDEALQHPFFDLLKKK
Cytochrome P450 3A4 (Homo sapiens), sequence (P08684 whole entry, looked up): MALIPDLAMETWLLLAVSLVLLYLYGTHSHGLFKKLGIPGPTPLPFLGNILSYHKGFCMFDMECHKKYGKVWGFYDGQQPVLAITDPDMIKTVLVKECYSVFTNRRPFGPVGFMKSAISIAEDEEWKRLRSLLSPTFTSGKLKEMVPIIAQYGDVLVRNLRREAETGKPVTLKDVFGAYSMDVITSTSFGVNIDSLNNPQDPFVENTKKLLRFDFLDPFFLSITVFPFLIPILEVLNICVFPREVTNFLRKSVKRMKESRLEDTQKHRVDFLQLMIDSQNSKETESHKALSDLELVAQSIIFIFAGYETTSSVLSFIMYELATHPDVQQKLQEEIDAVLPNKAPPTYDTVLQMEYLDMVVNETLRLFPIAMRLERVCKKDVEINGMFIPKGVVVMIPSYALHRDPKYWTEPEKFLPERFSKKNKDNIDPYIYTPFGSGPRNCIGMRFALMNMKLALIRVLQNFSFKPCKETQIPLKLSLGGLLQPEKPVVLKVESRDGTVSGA
Glucocorticoid receptor (Homo sapiens), sequence (P04150 whole entry, looked up): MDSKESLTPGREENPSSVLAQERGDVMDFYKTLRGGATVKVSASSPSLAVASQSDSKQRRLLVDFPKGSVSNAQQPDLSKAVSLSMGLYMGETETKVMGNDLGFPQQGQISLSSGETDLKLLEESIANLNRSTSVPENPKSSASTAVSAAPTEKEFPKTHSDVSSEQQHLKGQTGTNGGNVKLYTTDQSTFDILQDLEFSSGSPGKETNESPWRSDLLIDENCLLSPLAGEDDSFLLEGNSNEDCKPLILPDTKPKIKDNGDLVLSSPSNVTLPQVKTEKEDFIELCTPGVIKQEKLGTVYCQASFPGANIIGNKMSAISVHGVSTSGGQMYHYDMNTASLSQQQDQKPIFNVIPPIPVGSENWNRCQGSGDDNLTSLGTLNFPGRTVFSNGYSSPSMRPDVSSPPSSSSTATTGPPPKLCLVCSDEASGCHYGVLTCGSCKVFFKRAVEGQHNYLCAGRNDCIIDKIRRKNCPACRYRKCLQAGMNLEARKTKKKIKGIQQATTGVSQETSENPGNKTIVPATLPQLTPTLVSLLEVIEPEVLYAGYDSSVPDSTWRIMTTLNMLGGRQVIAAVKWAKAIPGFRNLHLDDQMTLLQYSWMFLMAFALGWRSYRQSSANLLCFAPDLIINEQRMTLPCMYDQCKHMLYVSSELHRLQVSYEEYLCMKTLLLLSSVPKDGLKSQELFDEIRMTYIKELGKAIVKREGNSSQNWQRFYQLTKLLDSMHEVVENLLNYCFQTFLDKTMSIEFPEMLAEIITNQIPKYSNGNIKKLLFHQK
3',5'-cyclic-AMP phosphodiesterase 4B (Homo sapiens), sequence (Q07343 whole entry, looked up): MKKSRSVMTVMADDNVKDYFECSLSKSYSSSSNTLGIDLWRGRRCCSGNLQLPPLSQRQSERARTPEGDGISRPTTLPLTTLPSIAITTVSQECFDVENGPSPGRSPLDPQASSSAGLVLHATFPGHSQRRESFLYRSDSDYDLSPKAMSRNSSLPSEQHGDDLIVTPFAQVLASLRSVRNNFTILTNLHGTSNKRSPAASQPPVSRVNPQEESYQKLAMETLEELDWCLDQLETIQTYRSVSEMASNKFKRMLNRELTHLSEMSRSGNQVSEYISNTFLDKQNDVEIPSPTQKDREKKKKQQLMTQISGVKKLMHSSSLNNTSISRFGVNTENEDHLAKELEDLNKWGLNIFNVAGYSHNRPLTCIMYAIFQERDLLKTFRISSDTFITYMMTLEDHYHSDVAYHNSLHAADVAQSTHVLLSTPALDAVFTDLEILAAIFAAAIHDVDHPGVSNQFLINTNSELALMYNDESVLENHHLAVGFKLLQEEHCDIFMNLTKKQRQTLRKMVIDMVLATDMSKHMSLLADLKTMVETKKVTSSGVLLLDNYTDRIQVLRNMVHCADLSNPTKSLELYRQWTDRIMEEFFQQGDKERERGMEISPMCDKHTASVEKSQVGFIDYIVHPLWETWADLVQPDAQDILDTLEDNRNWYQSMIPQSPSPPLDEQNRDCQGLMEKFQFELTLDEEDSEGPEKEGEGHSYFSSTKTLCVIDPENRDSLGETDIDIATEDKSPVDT
Ubiquitin carboxyl-terminal hydrolase 1 (Homo sapiens), sequence (O94782 whole entry, looked up): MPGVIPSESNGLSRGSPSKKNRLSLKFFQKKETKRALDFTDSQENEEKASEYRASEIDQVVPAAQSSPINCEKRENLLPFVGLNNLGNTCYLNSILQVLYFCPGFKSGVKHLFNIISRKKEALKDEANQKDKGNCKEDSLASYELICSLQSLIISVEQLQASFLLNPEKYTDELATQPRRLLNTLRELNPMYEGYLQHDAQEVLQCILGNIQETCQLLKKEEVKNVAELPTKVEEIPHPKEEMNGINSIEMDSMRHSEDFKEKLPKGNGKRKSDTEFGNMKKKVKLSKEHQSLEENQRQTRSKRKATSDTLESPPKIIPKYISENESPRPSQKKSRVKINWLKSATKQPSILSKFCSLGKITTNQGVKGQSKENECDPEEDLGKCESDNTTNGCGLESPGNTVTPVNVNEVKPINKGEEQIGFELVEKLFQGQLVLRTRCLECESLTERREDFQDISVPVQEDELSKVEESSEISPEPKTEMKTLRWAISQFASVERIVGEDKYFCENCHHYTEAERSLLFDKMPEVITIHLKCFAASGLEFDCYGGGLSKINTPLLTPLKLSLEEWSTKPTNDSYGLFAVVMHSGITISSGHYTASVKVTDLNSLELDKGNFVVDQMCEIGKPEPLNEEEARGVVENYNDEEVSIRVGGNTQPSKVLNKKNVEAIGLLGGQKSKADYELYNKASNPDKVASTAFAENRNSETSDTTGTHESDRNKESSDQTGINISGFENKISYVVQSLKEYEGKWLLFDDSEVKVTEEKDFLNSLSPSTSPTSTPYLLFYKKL
Lysosomal acid glucosylceramidase (Homo sapiens), sequence (P04062 whole entry, looked up): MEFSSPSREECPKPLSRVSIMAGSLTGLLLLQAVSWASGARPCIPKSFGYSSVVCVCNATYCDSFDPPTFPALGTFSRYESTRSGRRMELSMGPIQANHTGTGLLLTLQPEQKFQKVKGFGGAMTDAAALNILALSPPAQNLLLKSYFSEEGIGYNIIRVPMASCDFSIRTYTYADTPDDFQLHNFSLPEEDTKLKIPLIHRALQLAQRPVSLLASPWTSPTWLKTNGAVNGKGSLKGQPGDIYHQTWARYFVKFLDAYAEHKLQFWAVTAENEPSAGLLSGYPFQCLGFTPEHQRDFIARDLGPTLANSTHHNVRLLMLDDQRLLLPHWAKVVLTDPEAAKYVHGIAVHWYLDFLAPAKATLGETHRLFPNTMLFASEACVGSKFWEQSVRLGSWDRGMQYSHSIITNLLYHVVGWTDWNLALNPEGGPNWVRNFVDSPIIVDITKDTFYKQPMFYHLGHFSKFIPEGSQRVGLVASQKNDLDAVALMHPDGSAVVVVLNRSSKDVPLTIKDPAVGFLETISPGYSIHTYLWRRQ
Cytochrome P450 1A2 (Homo sapiens), sequence (P05177 whole entry, looked up): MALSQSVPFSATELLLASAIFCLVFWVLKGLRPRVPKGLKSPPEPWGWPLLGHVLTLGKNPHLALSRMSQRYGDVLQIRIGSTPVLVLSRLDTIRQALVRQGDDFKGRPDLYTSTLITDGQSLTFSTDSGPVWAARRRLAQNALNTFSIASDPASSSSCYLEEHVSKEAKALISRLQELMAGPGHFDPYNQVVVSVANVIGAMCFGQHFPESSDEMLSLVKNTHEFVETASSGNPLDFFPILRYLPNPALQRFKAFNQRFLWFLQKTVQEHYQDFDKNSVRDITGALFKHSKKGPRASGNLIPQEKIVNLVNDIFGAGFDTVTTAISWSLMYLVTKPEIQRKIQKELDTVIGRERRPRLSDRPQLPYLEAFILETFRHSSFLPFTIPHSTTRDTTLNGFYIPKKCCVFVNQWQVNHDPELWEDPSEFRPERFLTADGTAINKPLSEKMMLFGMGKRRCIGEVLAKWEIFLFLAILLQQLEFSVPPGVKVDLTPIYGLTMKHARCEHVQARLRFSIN
Cytochrome P450 2C9 (Homo sapiens), sequence (P11712 whole entry, looked up): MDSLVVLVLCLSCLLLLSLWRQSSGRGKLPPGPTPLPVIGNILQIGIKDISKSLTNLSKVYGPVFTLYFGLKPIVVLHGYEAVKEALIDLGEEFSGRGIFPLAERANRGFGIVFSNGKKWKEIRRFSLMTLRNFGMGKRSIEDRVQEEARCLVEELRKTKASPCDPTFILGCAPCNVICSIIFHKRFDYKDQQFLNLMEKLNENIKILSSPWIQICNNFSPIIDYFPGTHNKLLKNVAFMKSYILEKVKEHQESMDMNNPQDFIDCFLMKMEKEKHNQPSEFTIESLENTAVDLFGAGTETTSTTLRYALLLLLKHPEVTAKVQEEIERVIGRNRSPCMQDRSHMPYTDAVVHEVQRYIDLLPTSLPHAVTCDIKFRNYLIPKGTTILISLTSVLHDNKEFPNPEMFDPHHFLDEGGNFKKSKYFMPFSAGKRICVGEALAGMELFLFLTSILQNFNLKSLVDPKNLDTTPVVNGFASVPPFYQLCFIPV

As to `CN(C)c1ncc2nc(-c3ccccc3)c(=O)n(C[C@H]3CCCO3)c2n1`, the Potency is > 11.4 µM (inactive) in [1], > 9.22 µM (inactive) in [5] and > 46 µM (inactive) in [6]. The values for the activity change, negative = inhibition in [2], in assay [3] and in assay [8] were 11.9% (inactive), 24.6% (inactive) and 0.857% (inactive), respectively. Also, in [4], the activity, negative = inhibition was 20.6% (inactive). The Potency result in assay [7], in assay [9], in assay [10], in assay [11], in assay [12] and in [13] was “inactive” each time. Also, the max response worked out at 3.82% in [8] (setting [19]) and 2.54% in [8] (setting [20]).

Regarding `Cc1nc2cnc(N3CCOCC3)nc2n(C2CC2)c1=O`, the values for the Potency in [1], in [5] and in [6] were > 11.4 µM (inactive), > 9.22 µM (inactive) and > 46 µM (inactive), respectively. The activity change, negative = inhibition in [2] is -11.6% (inactive); in assay [3] it was -11.7% (inactive); in [8], 7% (inactive). Besides, in assay [4], the activity, negative = inhibition is -3.09% (inactive). The compound was called inactive in [14]. Moreover, the Potency entry in assay [15], in assay [7], in [9], in [10], in [11] and in assay [12] was “inactive” throughout. Besides, the Potency entry in [13] was “inactive”. For the same compound, the max response was 18% in assay [8] (setting [19]) and 23.9% in [8] (setting [20]).

On to `COCCn1c(=O)c(C)nc2cnc(Oc3ccccc3)nc21`, for which the figures for the Potency in assay [1] and in assay [5] were > 11.4 µM (inactive) and > 9.22 µM (inactive), respectively. Besides, the activity change, negative = inhibition was -9.67% (inactive) in [2], -4.22% (inactive) in assay [3] and 4.7% (inactive) in assay [8]. Besides, the activity, negative = inhibition in assay [4] was -12.4% (inactive). Besides, in assay [14], the call was inactive. Besides, the Potency result in [7], in assay [9], in assay [10], in assay [11], in assay [12] and in assay [13] was “inactive” throughout. Besides, the max response is 23.5% in [8] (setting [19]) and 27.5% in assay [8] (setting [20]).

In the case of `COCCNc1ncnc2ccc(-c3cccc(OC)c3)cc12`, the Potency in assay [1] was > 11.4 µM (inactive); in assay [16], 0.794 µM (active); in [5], > 46 µM (inactive); in assay [6], > 46 µM (inactive); in assay [9], 0.708 µM (active); in [10], 0.562 µM (active). For the same compound, the Potency in assay [11] is 0.501 µM (active). Moreover, the activity, negative = inhibition in [4] is -27.4% (inactive). For the same compound, the outcome in [14] was inactive. Besides, the Potency entry in assay [15], in assay [7], in assay [12] and in [13] was “inactive” each time. Also, the activity change, negative = inhibition in assay [8] was -4.77% (inactive). For the same compound, the max response is -9.38% in assay [8] (setting [19]) and -14.2% in [8] (setting [20]).

For the compound `CN1CCN(c2ncc3nc(-c4cc(F)cc(F)c4)c(=O)n(Cc4cccs4)c3n2)CC1`, the Potency in [1] is > 11.4 µM (inactive); in [16], 6.31 µM (active); in [5] it was > 9.22 µM (inactive); in assay [6] it was > 46 µM (inactive); in assay [17], 3.16 µM (active). The values for the activity change, negative = inhibition in assay [3] and in assay [8] were 168% [activator] (active) and -9.14% (inactive), respectively. For the same compound, the outcome in [14] was inactive. The Potency entry in assay [15], in assay [7], in assay [9], in assay [10], in assay [11] and in assay [12] was “inactive” in each case. Also, the Potency entry in assay [13] was “inactive”. In addition, the figures for the max response in [8] (setting [19]) and in [8] (setting [20]) were 17.2% and 3.46%, respectively.

`O=c1c(-c2ccc(Cl)cc2)nc2cnc(N3CCOCC3)nc2n1-c1ccccc1`: the Potency in assay [1] is > 11.4 µM (inactive); in assay [16], 2 µM (active); in [5] it was > 9.22 µM (inactive); in assay [6], > 46 µM (inactive). The call in assay [14] was inactive. The Potency result in assay [15], in [18], in assay [9], in [10], in assay [11] and in [12] was “inactive” in each case. In assay [13], the Potency result was “inactive”. The activity change, negative = inhibition in assay [8] was -3% (inactive). Further, the figures for the max response in [8] (setting [19]) and in [8] (setting [20]) were 25.3% and 19.1%, respectively.
